Sampled rows, rich in hits. Any-hit rate of the full collection: about 2.8%.
N-glyco inh – blocks N-linked glycosylation in D54 reporter cells. D54 ERlucT glycosylation luciferase reporter, 24 h; percent of 100 nM tunicamycin response. reporter increase, % at 12.5 µM. 360,000 tested, 0.23% active. AID 588692;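 active = mean luciferase reporter signal, scaled so untreated is 0 and the glycosylation-blocking control 100, at or above a set limit in every replicate; inconclusive = mean reaches the limit but not every replicate does; inactive = mean below the limit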;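 also: luciferase carries N-glycosylation sites so blocking glycosylation raises the light; 0% = median of neutral control wells and 100% = median of 100 nM tunicamycin wells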
LMP1 NFkB inh – inhibitors of Epstein-Barr LMP1-induced NF-kappaB reporter | LMP1-induced NF-kappaB luciferase reporter cells, luminescence | inhibition, % at 12.5 µM | 350,000 tested, 0.69% active | AID 504558; in the data active = inhibition above about 41%; inconclusive = no clear call, values can overlap the other calls;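 also: 0% = neutral control wells and 100% = reference inhibitor control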
PAX8 reporter – lowers PAX8-driven luciferase in RMG-I cells | 360,000 tested, 1.2% active | AID 652154 | inhibition, % at 12.6 µM | RMG-I TPO-luciferase reporter, SteadyGlo, 24 h;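 active = mean replicate inhibition at least 60% with every replicate also reaching 60%; inconclusive = only one of the two criteria is met; inactive = mean below 60% and not all replicates reaching 60%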;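 also: luciferase light reporting Pax8 driven TPO promoter activity; plate controls were median of neutral control wells for no effect and mitoxantrone controls for full effect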
NSD2 HMT inh – blocks human histone methyltransferase NSD2 | 310,000 tested, 0.54% active | AID 743445 | NSD2 peptide methylation, AlphaScreen, 120 min | inhibition, % at 12.5 µM | O96028; in the data active = inhibition above about 50%
Target sequence (O96028 whole entry, looked up): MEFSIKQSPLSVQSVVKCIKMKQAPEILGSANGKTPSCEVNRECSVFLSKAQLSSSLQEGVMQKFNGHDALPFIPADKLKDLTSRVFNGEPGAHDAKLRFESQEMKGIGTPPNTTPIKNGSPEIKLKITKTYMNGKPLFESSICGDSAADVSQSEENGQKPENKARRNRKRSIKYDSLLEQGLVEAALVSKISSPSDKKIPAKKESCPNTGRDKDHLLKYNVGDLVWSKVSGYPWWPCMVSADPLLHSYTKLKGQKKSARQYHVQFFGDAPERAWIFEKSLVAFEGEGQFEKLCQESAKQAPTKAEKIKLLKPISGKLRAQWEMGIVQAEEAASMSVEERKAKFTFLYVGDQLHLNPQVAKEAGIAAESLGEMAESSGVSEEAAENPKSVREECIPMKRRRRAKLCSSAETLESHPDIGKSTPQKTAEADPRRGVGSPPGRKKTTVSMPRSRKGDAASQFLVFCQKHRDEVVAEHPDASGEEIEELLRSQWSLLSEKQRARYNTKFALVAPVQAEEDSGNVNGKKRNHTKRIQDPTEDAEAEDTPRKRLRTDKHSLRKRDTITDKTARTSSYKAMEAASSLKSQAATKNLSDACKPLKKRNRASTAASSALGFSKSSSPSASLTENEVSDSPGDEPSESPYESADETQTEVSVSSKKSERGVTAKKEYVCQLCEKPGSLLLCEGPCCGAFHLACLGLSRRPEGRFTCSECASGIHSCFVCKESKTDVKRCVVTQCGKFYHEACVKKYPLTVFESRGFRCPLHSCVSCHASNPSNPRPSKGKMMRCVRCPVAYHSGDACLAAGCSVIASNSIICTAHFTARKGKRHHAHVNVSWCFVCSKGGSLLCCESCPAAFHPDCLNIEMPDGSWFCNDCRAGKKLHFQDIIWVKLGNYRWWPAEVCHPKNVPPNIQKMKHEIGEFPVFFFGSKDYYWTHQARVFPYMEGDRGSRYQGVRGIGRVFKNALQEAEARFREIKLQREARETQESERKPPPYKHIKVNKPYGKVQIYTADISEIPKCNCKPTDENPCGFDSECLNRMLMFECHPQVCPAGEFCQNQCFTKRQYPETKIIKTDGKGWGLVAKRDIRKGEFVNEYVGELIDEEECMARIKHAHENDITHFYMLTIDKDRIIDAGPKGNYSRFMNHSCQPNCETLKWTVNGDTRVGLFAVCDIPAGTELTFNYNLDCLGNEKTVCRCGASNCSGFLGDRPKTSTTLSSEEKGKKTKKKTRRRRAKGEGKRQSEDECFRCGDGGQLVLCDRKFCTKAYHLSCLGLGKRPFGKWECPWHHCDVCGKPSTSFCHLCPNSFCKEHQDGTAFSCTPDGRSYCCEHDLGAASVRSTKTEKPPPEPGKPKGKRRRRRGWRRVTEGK
HIV Env fusion – HIV envelope-mediated fusion inhibition | HeLa-JRFL Env/CEM21 cell fusion, luciferase | inhibition, % at 12.3 µM | 360,000 tested, 1.1% active | AID 651610;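 active = mean replicate inhibition score of at least 50 and every replicate individually at or above 50; inconclusive = only one of the two criteria met; inactive = mean below 50 and not all replicates reaching 50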;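 also: 0% = plate neutral controls and 100% = maraviroc near 300 nM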
Shn3 inh set2 – reduces Shn3 3'UTR luciferase signal in osteoblasts; AID 588674; 360,000 tested, 0.52% active; Clone20 osteoblast Shn3 3'UTR firefly luciferase, 24 h; inhibition, % at 12.5 µM;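 active = mean inhibition of at least 75% with every replicate also reaching 75%; inconclusive = mean inhibition at least 75% but some replicate below; inactive = mean inhibition below 75%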;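 also: 0% = median of neutral control wells and 100% = pilot-screen positive control compound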
* = called active by the depositor; [ ] = dose if it differs, or a comment.

Screening CC(C)NC(=O)Nc1ccc2c(c1)C(=O)N([C@H](C)CO)C[C@@H](C)[C@H](CN(C)C(=O)Nc1ccc(C(F)(F)F)cc1)OCCCC[C@H](C)O2 returned PAX8 reporter -8.0 and HIV Env fusion 74.7*[16.7 µM].
`Cc1ccc(S(=O)(=O)/N=C2/NC(=O)/C(=C\c3ccco3)S2)cc1` gave N-glyco inh 0.5, LMP1 NFkB inh 3.1, NSD2 HMT inh 16.7 and Shn3 inh set2 -10.2.
Screening Cn1c(=O)c(C(=O)NNC(=O)c2ccc(Br)cc2)c(O)c2ccccc21 returned N-glyco inh 3.0, LMP1 NFkB inh -3.7, PAX8 reporter 63.7*, NSD2 HMT inh -0.5, HIV Env fusion 17.8 and Shn3 inh set2 1.2.
For O=[N+]([O-])c1ccc(O)c(/C=N/Nc2ccc(Cl)nn2)c1 the results were N-glyco inh -13.1, LMP1 NFkB inh 26.8, NSD2 HMT inh -2.1, HIV Env fusion 82.4* and Shn3 inh set2 70.3.
`CCCC(=O)Nc1ccc2c(c1)OC[C@@H](C)N(C(=O)c1cnccn1)C[C@@H](C)[C@@H](OC)CN(C)C2=O` gave PAX8 reporter -24.5.
Screening COc1cccc(N2CCN(c3ncnc4c3cnn4-c3ccc(C)cc3C)CC2)c1 returned N-glyco inh -19.5, LMP1 NFkB inh 39.8, PAX8 reporter 101.7*, HIV Env fusion inconclusive and Shn3 inh set2 90.9*.
For CC(C)NC(=O)Nc1ccc2c(c1)CC(=O)N([C@H](C)CO)C[C@H](C)[C@H](CN(C)S(=O)(=O)c1cccs1)O2 the results were PAX8 reporter -27.5 and HIV Env fusion 60.5*[16.7 µM].
`O=C1ON=C(c2ccc(Cl)c([N+](=O)[O-])c2)/C1=C/c1cccc([N+](=O)[O-])c1O` gave N-glyco inh 2.4, LMP1 NFkB inh 4.7, PAX8 reporter -11.7, NSD2 HMT inh 3.6, HIV Env fusion -12.9 and Shn3 inh set2 -8.6.
CCn1c(SC(C)C(=O)NCC2CCCO2)nc2scc(-c3ccccc3)c2c1=O (stereo not drawn) was read as N-glyco inh -4.3, LMP1 NFkB inh 8.6, PAX8 reporter 1.5, NSD2 HMT inh 0.1, HIV Env fusion -3.4 and Shn3 inh set2 0.3.
Screening CS(=O)(=O)N1CCCCN2[C@H](CO)[C@@H](c3ccc(Br)cc3)[C@H]2C1 returned PAX8 reporter 0.5.
Screening CCC(=O)Nc1ccc2c(c1)C(=O)N(C)[C@@H]1CC[C@@H](CC(=O)NCCOC)O[C@H]1CO2 returned PAX8 reporter -8.9 and HIV Env fusion -6.2[16.7 µM].
Screening Cc1ccc(/C=N\Nc2cn[nH]c(=O)c2Cl)cc1 returned N-glyco inh 14.5, LMP1 NFkB inh -6.8, NSD2 HMT inh 7.5, HIV Env fusion -24.4 and Shn3 inh set2 -61.6.
For C[C@H](CO)N1C[C@H](C)[C@@H](CN(C)Cc2ccncc2)Oc2ccc(NC(=O)c3ccncc3)cc2C1=O the results were PAX8 reporter -17.5 and HIV Env fusion 13.8[16.7 µM].
For CC(C)NC(=O)N(C)C[C@@H]1Oc2ccc(NC(=O)Nc3cccc4ccccc34)cc2C(=O)N([C@@H](C)CO)C[C@H]1C the results were PAX8 reporter -23.8 and HIV Env fusion 4.9[16.7 µM].
CCCCCN=Cc1c(C)[nH]n(-c2nc3ccccc3s2)c1=O was read as N-glyco inh -15.1, LMP1 NFkB inh 51.4*, PAX8 reporter 36.1, NSD2 HMT inh 1.6, HIV Env fusion -35.0 and Shn3 inh set2 -5.1.
`C[C@@H]1CN([C@H](C)CO)C(=O)c2cc(C#C[C@@H](C)O)cnc2O[C@@H]1CN(C)C(=O)CC1CC1` gave HIV Env fusion -11.4[16.7 µM].
`Cc1cccc(C#CC2=CC(=O)CC(C)(C)C2)c1` gave N-glyco inh -4.5, LMP1 NFkB inh -15.9, PAX8 reporter 0.4, HIV Env fusion 33.4 and Shn3 inh set2 -47.8.
For COC(=O)c1ccc(NC(=O)c2ccc(CN3CCOCC3)cc2)cc1 the results were N-glyco inh -0.7, LMP1 NFkB inh 15.2, NSD2 HMT inh -0.6, HIV Env fusion 83.7* and Shn3 inh set2 3.0.
`O=C(C[C@H]1C[C@H]2c3cc(NS(=O)(=O)c4ccc(F)cc4)ccc3O[C@H]2[C@@H](CO)O1)NCc1ccccc1F` gave PAX8 reporter -0.5 and HIV Env fusion 83.3*[16.7 µM].
`Cc1cccc(COC[C@H](Cc2ccccc2)N2CCN(C(=O)c3cc(Cl)cc(Cl)c3)CCC2=O)c1` gave PAX8 reporter 16.3 and HIV Env fusion 91.9*.
CCOC(=O)N(C)C[C@H]1OCc2cn(nn2)CCCC(=O)N([C@H](C)CO)C[C@H]1C was read as HIV Env fusion 3.5[16.7 µM].
Screening COc1ccc(CCNC(=O)COC(=O)c2cccn2C)cc1 returned N-glyco inh -1.2, LMP1 NFkB inh -2.8, PAX8 reporter -18.7, NSD2 HMT inh -1.8, HIV Env fusion 78.5* and Shn3 inh set2 55.5.
For CNC(=O)C[C@@H]1CC[C@H]2[C@H](COc3ccc(NC(=O)C(C)C)cc3C(=O)N2C)O1 the results were PAX8 reporter -13.1 and HIV Env fusion -37.1[16.7 µM].
`CCC(CC)COC(=O)C1=C(C)NC(=O)NC1c1cccc([N+](=O)[O-])c1` (stereo not drawn) gave N-glyco inh -1.1, LMP1 NFkB inh -2.2, PAX8 reporter 4.4, NSD2 HMT inh 2.0, HIV Env fusion 61.9* and Shn3 inh set2 20.5.
For C[C@@H]1CN([C@@H](C)CO)S(=O)(=O)c2ccc(C#CC3CCCC3)cc2O[C@H]1CN(C)C(=O)Cc1ccccc1 the results were PAX8 reporter 56.8 and HIV Env fusion 25.3[16.7 µM].
`COc1ccc(-c2nc3cc(C)c(Br)c(C)n3c2Cc2ccccc2)cc1OC` gave N-glyco inh 0.9, PAX8 reporter 19.3, HIV Env fusion 71.4* and Shn3 inh set2 10.1.
CC(C)CC(COCc1cccc(Cl)c1)N1CCN(C(=O)c2cccc(C(F)(F)F)c2)CCC1=O (stereo not drawn) was read as N-glyco inh -1.0, LMP1 NFkB inh -0.4, PAX8 reporter 13.2, HIV Env fusion 76.4* and Shn3 inh set2 22.6.
C[C@@H]1CN([C@@H](C)CO)C(=O)c2cc(NS(=O)(=O)c3cn(C)cn3)ccc2O[C@@H]1CN(C)Cc1ccc(Cl)c(Cl)c1 was read as PAX8 reporter -2.3.
For CC(C)=CCC/C(C)=C/CC/C(C)=C/CC/C(C)=C/CC1=C(C)C(=O)c2ccccc2C1=O the results were N-glyco inh -0.5, LMP1 NFkB inh -1.8, PAX8 reporter 36.8, HIV Env fusion 11.0 and Shn3 inh set2 59.6.
`O=C(C[C@@H]1C=C[C@@H](NS(=O)(=O)c2ccccc2)[C@H](CO)O1)N1CCC(Cc2ccccc2)CC1` gave PAX8 reporter 0.2.
